ELG1 repair inh: qHTS screen for small molecules that inhibit ELG1-dependent DNA repair in human embryonic kidney (HEK293T) cells expressing luciferase-tagged ELG1 | HEK293T ELG1-luciferase reporter, luminescence, 16 h; DNA damage induced by 5-fluorouridine | Potency, µM (series often up to 46.1 µM), without a hit: top-dose activity change, negative = inhibition, usual class: inhibitors | 330,000 tested, 2.3% active | AID 504467, 2011; further: on the % scale 0 is the no-effect control and ±100 the full control effect; nearly all actives have a fitted effect of over 55% in size
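Cells (2,000 per well) received 5-fluorouridine plus test compound or DMSO and were incubated 16 hr at 37 °C, 5% CO2. Luciferase activity was read by luminescence 30 min after ONE-Glo addition; signal suppression marked inhibition of damage-induced ELG1 function.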
Rab9 prom act: qHTS Assay for Rab9 Promoter Activators; Huh7 Rab9 promoter-luciferase reporter, luminescence, 24 h; Potency, µM (series often up to 9.22 µM), inactives show at the top dose activation, negative = inhibition, most hits filed as activators; 320,000 tested, 2.8% active; further: % of control where 0% means no effect; nearly all actives have a fitted effect of over 60% in size
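Luciferase signal after 10 min detection reagent at ambient indicates Rab9 promoter upregulation; stably transfected Huh7 cells were treated 24 h with compound in DMSO at 37 °C, 5% CO2.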
SMN2 splice up: qHTS Assay for Enhancers of SMN2 Splice Variant Expression; HEK293 SMN2-luciferase splicing reporter, luminescence, 30-36 h; Potency, µM (titrated, usually from 46.1 µM), inactives show top-dose activity change, positive = activation, actives largely listed as activators; 210,000 tested, 2.8% active; AID 1458, 2008; further: % of control where 0% means no effect; nearly all actives have a fitted effect of over 55% in size
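HEK293 cells carry an SMN2 minigene-luciferase reporter in which exon 7 inclusion puts luciferase in frame. Cells were seeded at 2000 cells/well, attached for 10-12 hours, then exposed to compounds for 30-36 hours at 37C before ONE-Glo luminescence.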
NPC1 promoter act: qHTS Assay for NPC1 Promoter Activators; Potency, µM (series often up to 9.22 µM), for inactives: at the highest dose activation, hits mostly activators; 320,000 tested, 2.4% active; Huh7 NPC1 promoter luciferase reporter, 24 h; AID 485313, 2010; further: % of control where 0% means no effect; nearly all actives have a fitted effect of over 60% in size
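Quantitative HTS used a cell-based reporter: Huh7 cells stably bearing the NPC1 promoter upstream of luciferase were treated with compounds for 24 h, and promoter activation was read as luminescence.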
ELG1 genotoxic: qHTS screen for small molecules that induce genotoxicity in human embryonic kidney (HEK293T) cells expressing luciferase-tagged ELG1; HEK293T ELG1-luciferase reporter, luminescence, 16 h; Potency, µM (doses to about 46 µM), for inactives: at the highest dose activity change, positive = activation, actives largely listed as activators; 330,000 tested, 1.3% active; further: % of control where 0% means no effect; nearly all actives have a fitted effect of over 60% in size
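16 hr compound incubation (37 °C, 5% CO2) of HEK293T cells carrying luciferase-tagged ELG1; luciferase then measured by ONE-Glo luminescence after 30 min at RT.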
FLuc modulator: qHTS profiling assay for firefly luciferase inhibitor/activator using purifed enzyme and Km concentrations of substrates (counterscreen for miR-21 project). Potency, µM (series often up to 57.5 µM), inactives show top-dose activity change, negative = inhibition, actives largely listed as inhibitors. Luciferin 4-monooxygenase (Photinus pyralis), P08659. AID 588342, 2011. purified FLuc, Km substrates, luminescence inhibition. 360,000 tested, 6.9% active;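 further: plate controls were vehicle for no effect and reference inhibitor for full effect; nearly all actives have a fitted effect of over 55% in size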
Target sequence (P08659 whole entry, looked up): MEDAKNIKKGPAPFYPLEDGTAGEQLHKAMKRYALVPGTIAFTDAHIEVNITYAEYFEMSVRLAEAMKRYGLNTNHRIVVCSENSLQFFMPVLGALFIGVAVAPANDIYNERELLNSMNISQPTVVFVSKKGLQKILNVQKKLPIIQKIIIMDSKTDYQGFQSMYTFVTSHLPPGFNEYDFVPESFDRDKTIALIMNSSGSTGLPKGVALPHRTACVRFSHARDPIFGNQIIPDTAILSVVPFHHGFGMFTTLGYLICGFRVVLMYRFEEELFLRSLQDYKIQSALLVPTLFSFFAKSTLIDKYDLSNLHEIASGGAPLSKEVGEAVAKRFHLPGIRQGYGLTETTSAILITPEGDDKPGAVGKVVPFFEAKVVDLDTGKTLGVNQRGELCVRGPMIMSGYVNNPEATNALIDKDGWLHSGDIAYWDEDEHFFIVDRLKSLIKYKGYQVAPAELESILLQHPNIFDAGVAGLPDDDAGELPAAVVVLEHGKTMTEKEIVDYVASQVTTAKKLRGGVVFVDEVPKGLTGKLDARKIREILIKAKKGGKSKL
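Biochemical qHTS of compounds, final roughly 60 µM downward over six points, against 10 nM purified firefly luciferase using Km concentrations of substrates (10 uM D-luciferin, 10 uM ATP) in Tris acetate pH 7.5 buffer; luminescence output.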
ELG1 FLuc counter: qHTS screen for small molecules that inhibit ELG1-dependent DNA repair: Hit Confirmation in Cell-Based Luciferin Assay. shares compounds with ELG1 repair inh. cell-free firefly luciferase luminescence counter-screen, ViewLux. Potency, µM (titrated, usually from 46.1 µM), without a hit: top-dose activity change, negative = inhibition, most hits filed as inhibitors. 350 tested, 3% active. AID 624247, 2012; further: on the % scale 0 is the no-effect control and ±100 the full control effect
ELG1 Luc conf: HTS assay for small molecules that inhibit ELG1-dependent DNA repair in human embryonic kidney (HEK293T) cells expressing luciferase-tagged ELG1: Hit Confirmation; shares compounds with ELG1 repair inh; HEK293T ELG1-luciferase levels, luminescence; cells co-treated with 5-fluorouridine; Potency, µM (series often up to 46.1 µM), for the others: at the highest dose activity change, negative = inhibition, usual class: inhibitors; 670 tested, 68% active; AID 624248, 2012; further: on the % scale 0 is the no-effect control and ±100 the full control effect; nearly all actives have a fitted effect of over 55% in size
ELG1-Luc MMS: MMS-stimulated human ELG1 repair inhibition, confirmed | HEK293T luciferase-tagged ELG1 level, MMS stimulated | 670 tested, 53% active | Potency, µM (doses to about 46.1 µM), for inactives: at the highest dose activity change, negative = inhibition, actives largely listed as inhibitors | shares compounds with ELG1 repair inh; further: on the % scale 0 is the no-effect control and ±100 the full control effect; nearly all actives have a fitted effect of over 60% in size
ELG1 5FU viab: qHTS screen for small molecules that inhibit ELG1-dependent DNA repair: Hit Confirmation with 5FU Viability; cell viability with 5-FU, ELG1-dependent repair; 670 tested, under 10 active; AID 624250, 2012; shares compounds with ELG1 repair inh; Potency, µM (highest dose often 46.1 µM), for inactives: at the highest dose activity change, negative = viability loss, hits mostly cytotoxic;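 further: ELG1-luc HEK293T cells cotreated with 5-fluorouridine at 10 µM final; viability measured 16 h after compound addition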
ELG1 MMS cell: qHTS screen for small molecules that inhibit ELG1-dependent DNA repair: Hit Confirmation with MMS Viability. Cell viability with MMS, ELG1-dependent DNA repair. Potency, µM (doses to about 46.1 µM), for the others: top-dose activity change, negative = viability loss, hits mostly cytotoxic. shares compounds with ELG1 repair inh. 670 tested, 33% active. AID 624251, 2012;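 further: ELG1-luc HEK293T cells co-treated with 10 µM MMS; viability read 16 h after compound addition; on the % scale 0 is the no-effect control and ±100 the full control effect; nearly all actives have a fitted effect of over 60% in size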
Cell viab unstim: qHTS screen for small molecules that inhibit ELG1-dependent DNA repair: Hit Confirmation with Unstimulated Viability Assay. Potency, µM (titrated, usually from 45.9 µM), inactives show at the top dose activity change, negative = loss of viability, hits mostly cytotoxic. 900 tested, 8% active. cell viability counter-screen, unstimulated, luminescence. shares compounds with ELG1 repair inh. AID 624252, 2012;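 further: compound exposure lasted 16 hours before reading; on the % scale 0 is the no-effect control and ±100 the full control effect; nearly all actives have a fitted effect of over 55% in size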
FLuc biochem: qHTS screen for small molecules that inhibit ELG1-dependent DNA repair: Hit Confirmation in Biochemical Luciferin Assay | Potency, µM (titrated, usually from 57.5 µM), inactives show at the top dose activity, negative = inhibition, most hits filed as inhibitors | shares compounds with ELG1 repair inh | AID 624253, 2012 | 350 tested, 10% active | purified firefly luciferase, luminescence counter-screen; further: on the % scale 0 is the no-effect control and ±100 the full control effect
Numbers without * were called inactive; ? = inconclusive; · = not tested or not shown; [ ] = another dose, or the depositor's remark. The list is not random: actives were taken first. Their share in the collection is about 9.2%. The call rests on the fitted dose curve; in most records, active means well fitted curve in the direction sought with a large enough effect; inconclusive means small, poorly fitted or top-dose-only effect, or another doubt; inactive means no such curve, though single readings can be large; an effect the other way counts as inactive or inconclusive. Potency means the concentration at half of the fitted maximal effect.

SMILES	ELG1 repair inh	Rab9 prom act	SMN2 splice up	NPC1 promoter act	ELG1 genotoxic	FLuc modulator	ELG1 Luc conf	ELG1-Luc MMS	ELG1 5FU viab	ELG1 MMS cell	Cell viab unstim	others
O=C(CSc1nnc(-c2csc3c2CCCC3)o1)Nc1ccccc1	?	0.56µM*	1.8µM*	?	0.58µM*	-18%	·	·	·	·	?	ELG1 FLuc counter=30%;FLuc biochem=-15%
COc1cccc(/C=C/c2cnc3ccccc3n2)c1OC	·	·	·	·	·	·	·	·	·	·	-16%	ELG1 FLuc counter=-23%;FLuc biochem=0.33µM*
COc1ccc(C2=C(C)C(=O)N(Cc3ccc(C(=O)Nc4ccc(F)cc4C)cc3)S2(=O)=O)cc1	·	·	·	·	·	-6%	·	·	·	·	·
CCN(CC(=O)Nc1c(F)cccc1F)C(=O)CNC(=O)c1ccco1	24%	0%	·	-5%	-2%	-1%	·	·	·	·	·
O=C(OCC#CCSc1nnc(-c2ccc(Br)cc2)o1)c1cccs1	?	-2%	-45%	-5%	8%	?	·	·	·	·	·
O=C(O)c1ccccc1Nc1ccccc1	9%	14%[46.1 µM]	-8%	8%[46.1 µM]	1%	-12%	·	·	·	·	·
O=C(Nc1nnc(-c2ccccc2Cl)o1)c1ccc(S(=O)(=O)N2CCCCCC2)cc1	1µM*	-32%	-60%	-23%	-14%	0%	?	?	-1%	-10%	?	ELG1 FLuc counter=9%;FLuc biochem=-3%
CCOC(=O)c1[nH]c2cc(OC)c(OC)cc2c1NC(=O)CN1CCN(c2ccc(OC)cc2)C(C)C1 (configuration not stated)	1.3µM*	-7%	-13%	0%	-9%	4%	3.2µM*	36µM*	?	?	41µM*	ELG1 FLuc counter=?;FLuc biochem=-4%[115 µM]
Fc1ccccc1-c1csc(=Nc2cccnc2)n1CCCn1ccnc1	10µM*	-3%	-33%	-4%	-9%	-14%	13µM*	20µM*	1%	22µM*	?	ELG1 FLuc counter=16%;FLuc biochem=?
O=C(C1CCCN(c2ncnc3c2nc2n3CCCCC2)C1)N1CCN(c2ccccc2F)CC1 (configuration not stated)	9.2µM*	2%	·	-4%	-15%	0%	11µM*	25µM*	-7%	-8%	?	ELG1 FLuc counter=-7%;FLuc biochem=-5%
CCCCSc1nc(O)cc(=O)n1CC	6%	-3%	13%	-3%	1%	-19%	·	·	·	·	·
Cc1ccc(-c2c(=O)n(OCc3ccccn3)c3ccccc3[n+]2[O-])cc1	?	-9%	·	-9%	4%	1%	·	·	·	·	·
CC1CCCCC1NC(=O)CCNS(=O)(=O)c1ccc(Cl)cc1 (configuration not stated)	2%	-1%	·	-2%	-2%	1%	·	·	·	·	·
COc1ccc(CCN2C(=O)c3cccc4c(C(=O)N5CCCCC5)ccc(c34)C2=O)cc1OC	3.7µM*	-6%	-74%	0%	-8%	-2%	7.9µM*	7.9µM*	?	11µM*	14µM*
O=C(O)CCC/C=C\C[C@@H]1[C@@H](/C=C/[C@H](O)C2Cc3ccccc3C2)[C@@H](F)C[C@@H]1O	·	?	·	5%[46.1 µM]	·	·	·	·	·	·	·
N#C/C(=C\c1ccc(Sc2ccc(Cl)cc2)o1)c1nc2ccccc2[nH]1	?	21%	-19%	6%	-6%	-10%	·	·	·	·	·
O=C(O)c1cccc(Nc2nc(N3CCOCC3)nc(N3CCOCC3)n2)c1	-1%	-8%	23%	-5%	-6%	3%	0%	23%	-1%	-4%	-7%	ELG1 FLuc counter=21%;FLuc biochem=-9%
Cn1cc2ccc(N)cc2n1	-1%	-5%	·	1%	-2%	-16%	·	·	·	·	·
O=C(CCSCc1ccc(Cl)cc1)NCc1cccs1	?	1%	-61%	-3%	2%	-3%	·	·	·	·	·
CCCCOc1ccc(C(=O)N2CCN(c3ncccn3)CC2)cc1	?	3%	·	1%	-1%	2%	·	·	·	·	·
Cc1ccc(C2=NN(C(=O)CCl)C(c3ccco3)C2)o1 (configuration not stated)	2.3µM*	-51%	·	-43%	-17%	2%	22µM*	4µM*	?	7.1µM*	?
C=CCc1c(OC(C)=O)c2ccccc2n(C)c1=O	3.3µM*	0%	2%	0%	-6%	0%	?	7.1µM*	0%	10µM*	?

Screens (PubChem)
